Test results from the supplement of paper PMC12532568.
Structures can show the parent of a compound that is named as a salt.

tested on: Danio rerio larvae Tg(actc1b:ZsGreen-LC3), 3 dpf; experiment: LC3 puncta relative area vs vehicle, without NH4Cl (log2 fold change); higher = more autophagosomes; conditions: 10 µM; treatment time 16 h; NH4Cl: none
Experimental: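 Transgenic Tg(actc1b:ZsGreen-map1lc3) zebrafish larvae (2 dpf) were treated for 16 h with Tocris library compounds at 10 µM (n = 12 larvae per compound). Skeletal-muscle LC3 puncta area relative to body area was measured by high-content confocal imaging before and after 4 h of 100 mM NH4Cl (autophagic flux), normalised to vehicle (DMSO), and reported as log2 fold change.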

Structure (SMILES) | LC3 puncta (log2)
N[C@@H](C(=O)O)c1ccc(O)c(C(=O)O)c1 [(R)-3-Carboxy-4-hydroxyphenylglycine] | 0.211
CC[C@@H]1C(=O)OC[C@@H]1Cc1cncn1C [Pilocarpine hydrochloride] | 0.203
Nc1nc2ccc(OC(F)(F)F)cc2s1 [Riluzole] | 0.289
Cc1ccc(OCC(O)C(C)NC(C)C)c2c1CCC2 (stereo not given) [ICI 118,551 hydrochloride] | -0.0345
NC(C(=O)O)c1cc(O)cc(O)c1 (racemic) | 0.194
CCc1nc(N)nc(N)c1-c1ccc(Cl)cc1 [Pyrimethamine] | 0.169
O=S(=O)(c1cccc2c(Cl)cccc12)N1CCCNCC1 [ML 9 hydrochloride] | 0.232
O=C(OCCN1CCCCC1)c1c[nH]c2ccccc12 | 0.11
COc1ccc2[nH]c(I)c(CCNC(C)=O)c2c1 [2-Iodomelatonin] | 0.515
c1ccc(N2CCN(CCCOc3ccc4c(c3)OCO4)CC2)cc1 [BP 554 maleate] | 0.01
O=C1c2ccccc2CCC1CNCCc1ccc(O)cc1 (stereo not given) [HEAT hydrochloride] | 0.103
NC(N)=Nc1ccc(Cl)cc1 [4-Chlorophenylguanidine hydrochloride] | -0.45
CC12CC3CC(C)(C1)CC(N)(C3)C2 [Memantine hydrochloride] | 0.145
NC(=O)Nc1sc(-c2ccc(F)cc2)cc1C(N)=O | 0.302
CSc1ccc2c(c1)C(N1CCN(C)CC1)Cc1ccccc1S2 (stereo not given) [Methiothepin maleate] | -0.425
CC#CCOC(=O)C1=CCCN(C)C1 [Arecaidine but-2-ynyl ester tosylate] | 0.463
CCN(CC)CCOC(=O)C1(c2ccc([N+](=O)[O-])cc2)CCCC1 [Nitrocaramiphen hydrochloride] | 0.254
c1ccc2nc(C3=NCCN3)cnc2c1 [BU 239 hydrochloride] | -0.208
NS(=O)(=O)c1cccc2c1c([N+](=O)[O-])cc1nc(O)c(O)nc12 | 0.286
NC(=O)CCCCn1ccc(NC(N)=NCC(F)(F)F)n1 | 0.486

Structure (SMILES) | LC3 puncta (log2)
O=C(O)CC/C=C\C[C@H]1CO[C@@H](c2ccccc2Cl)O[C@H]1c1ccccc1O | -0.249
CCCCOc1cc(CC2CNC(=O)N2)ccc1OC (stereo not given) | -0.122
CN(C)CCCCSC(=N)N | 0.222
CN(C)CCCn1cc(C2=C(c3c[nH]c4ccccc34)C(=O)NC2=O)c2ccccc21 | 0.584
O=C(O)C1=CCNCC1 [Isoguvacine hydrochloride] | 0.169
Clc1cccc(Nc2nnc(-c3ccccc3)c3ccccc23)c1 | 0.29
O=S(=O)(c1cccc2cnccc12)N1CCCNCC1 [Fasudil hydrochloride] | 0.598
CCN(CC)CCOCCOC(=O)C1(c2ccccc2)CCCC1 [Carbetapentane citrate] | -0.0165
COc1ccc(CCN(C)CCc2ccc(OC)c(OC)c2)cc1OC [YS-035 hydrochloride] | 0.265
O=[N+]([O-])c1cccc2c(Br)[nH]nc12 [3-Bromo-7-nitroindazole] | 0.159
COc1cc2c(CCNC(C)=O)c[nH]c2cc1Cl [6-Chloromelatonin] | -0.363
O=C(O)c1cc(=O)c2ccccc2[nH]1 [Kynurenic acid] | 0.00327
O=C(O)C=C1CCCc2ccccc2C1O (stereo not given) | 0.299
Brc1c(NC2=NCCN2)ccc2nccnc12 | 0.438
Nc1cc(N2CCCCC2)nc(N)[n+]1[O-] [Minoxidil] | 0.233
CC(CCc1ccc(O)cc1)NCCc1ccc(O)c(O)c1 (stereo not given) [Dobutamine hydrochloride] | -0.094
COCCOC(=O)C1=C(C)NC(C)=C(C(=O)OC(C)C)C1c1cccc([N+](=O)[O-])c1 (stereo not given) [Nimodipine] | 0.31
CCN(CC)CCOc1ccc(Cc2ccccc2)cc1 [DPPE fumarate] | 0.714
COc1cc2nc(N3CCN(C(=O)c4ccco4)CC3)nc(N)c2cc1OC [Prazosin hydrochloride] | -0.131
COc1ccc([C@@H]2Sc3ccccc3N(CCN(C)C)C(=O)[C@@H]2OC(C)=O)cc1 [Diltiazem hydrochloride] | 0.112
